Measured values: PubChem BioAssay (NCI)
About 79,000 compounds went through this panel and 15% of them were active in at least one assay; those are over-represented in the sample as a whole. The source made the active and inactive calls. Cut-off read from the data, not from the text of the source: active = growth inhibition above about 70%; inactive = the rest.

Key:
[1] = NCI Yeast Anticancer Drug Screen. Data for the rad50 strain (AID 155);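 note: 0% = growth of vehicle-only cultures of the same strain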; details: S. cerevisiae rad50 strain growth inhibition, hits give high values
Outline: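 Vehicle-treated cultures provide the reference for the growth inhibition reported for compound-exposed, repair-deficient yeast.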

[2] = NCI Yeast Anticancer Drug Screen. Data for the mec2-1 strain (AID 157); details: S. cerevisiae mec2-1 strain, hits give high values
Outline: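 Readout is yeast growth inhibition, normalised to vehicle-treated controls, in the mec2-1 strain exposed to compound.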

[3] = NCI Yeast Anticancer Drug Screen. Data for the sgs1 mgt1 strain (AID 161);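 note: 0% = growth of cultures given vehicle only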; details: S. cerevisiae sgs1 mgt1 strain, hits give high values
Outline: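 Yeast cells carrying a defined DNA-repair defect were exposed to test compounds. Growth inhibition was measured relative to vehicle-treated controls.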

[4] = NCI Yeast Anticancer Drug Screen. Data for the cln2 rad14 strain (AID 165);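 note: 0% = growth equal to vehicle treated cultures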; details: S. cerevisiae cln2 rad14 strain, hits give high values
Outline: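 Relative to vehicle controls, growth inhibition of compound-treated cln2 rad14 yeast was recorded.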

[5] = NCI Yeast Anticancer Drug Screen. Data for the bub3 strain (AID 167); details: S. cerevisiae bub3 mutant strain, hits give high values
Outline: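 Mutant yeast screening strain plus compound; vehicle-treated cultures serve as the 0% inhibition reference.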

[6] = NCI Yeast Anticancer Drug Screen. Data for the mlh1 rad18 strain (AID 175); details: S. cerevisiae mlh1 rad18 strain growth inhibition, hits give high values
Outline: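 Test agents were incubated with a yeast strain of defined genotype (DNA damage repair defect). Inhibition of growth was derived by comparison with vehicle-exposed cultures.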

[7] = at 5.0 µM (retest, dose inferred, filed as 0.5)
[8] = at 50.0 µM (retest, dose inferred, filed as 5.0)

Measured: growth inhibition

O=C(N/C(=C\c1ccc([N+](=O)[O-])cc1)c1nc2ccccc2s1)c1ccccc1
active: [1]; [8] 73% | [2]; at 50.0 µM 76.2% | [3]; [8] 72% | [5]; [8] 83% | [5]; at 50.0 µM 80.3% | [6]; at 50.0 µM 72.5%
inactive: [1]; [7] 3% | [1]; at 50.0 µM 24.8% | [2]; [7] 1% | [2]; [8] 69% | [3]; [7] -1% | [3]; at 50.0 µM 54.4% | [4]; [7] -2% | [4]; [8] 25% | [4]; at 50.0 µM 20% | [5]; [7] 4% | [6]; [7] 2% | [6]; [8] 55%

O=c1oc(-c2ccc(Cl)c([N+](=O)[O-])c2)ns1
inactive: [1]; [7] 1% | [2]; [7] 3% | [3]; [7] 4% | [4]; [7] 4% | [4]; [8] 48% | [4]; at 50.0 µM 53.6% | [5]; [7] 1% | [6]; [7] 2%
active: [1]; [8] 92% | [1]; at 50.0 µM 97.1% | [2]; [8] 93% | [2]; at 50.0 µM 95.3% | [3]; [8] 89% | [3]; at 50.0 µM 97.8% | [5]; [8] 91% | [5]; at 50.0 µM 97.2% | [6]; [8] 98% | [6]; at 50.0 µM 91.8%

CCCCCCCCCC[N+](C)(C)CCC[N+](C)(C)CCCCCCCCCC
inactive: [1]; [7] 42% | [2]; [7] 20% | [3]; [7] 37% | [4]; [7] 32% | [5]; [7] 31% | [5]; at 50.0 µM 62.6% | [6]; [7] 31% | [6]; at 50.0 µM 61.8%
active: [1]; [8] 93% | [1]; at 50.0 µM 89.5% | [2]; [8] 88% | [2]; at 50.0 µM 91.2% | [3]; [8] 98% | [3]; at 50.0 µM 88.3% | [4]; [8] 88% | [4]; at 50.0 µM 78.2% | [5]; [8] 95% | [6]; [8] 89%

CN(c1ccc(Cl)cc1)S(=O)(=O)c1cccc([N+](=O)[O-])c1
active: [2]; [8] 71% | [3]; at 50.0 µM 70.8% | [5]; [8] 90% | [5]; at 50.0 µM 78%
inactive: [1]; [7] -6% | [1]; [8] 52% | [1]; at 50.0 µM 42.7% | [2]; [7] -13% | [2]; at 50.0 µM 42.8% | [3]; [7] -6% | [3]; [8] 62% | [4]; [7] 27% | [4]; [8] 48% | [4]; at 50.0 µM 48.4% | [5]; [7] -28% | [6]; [7] -11% | [6]; [8] 51% | [6]; at 50.0 µM 58.9%

COc1cc(CNc2nc3ccccc3nc2-c2cccs2)cc(OC)c1OC
inactive: [1]; [7] 5% | [1]; [8] 12% | [1]; at 50.0 µM 10% | [2]; [7] -13% | [2]; [8] -22% | [2]; at 50.0 µM 0.65% | [3]; [7] -1% | [3]; [8] 20% | [3]; at 50.0 µM 19.6% | [4]; [7] -12% | [4]; [8] 9% | [4]; at 50.0 µM 60% | [5]; [7] -12% | [5]; [8] -8% | [5]; at 50.0 µM 30% | [6]; [7] -17% | [6]; [8] 17% | [6]; at 50.0 µM 55.3%

CC(C)c1ccc(CN(CCO)Cc2ccc(C(C)C)cc2)cc1
active: [1]; [8] 84% | [1]; at 50.0 µM 97.2% | [2]; [8] 88% | [2]; at 50.0 µM 75.6% | [3]; [8] 95% | [3]; at 50.0 µM 97.1% | [4]; [8] 87% | [4]; at 50.0 µM 77.3% | [5]; [8] 97% | [5]; at 50.0 µM 98.6% | [6]; [8] 91% | [6]; at 50.0 µM 81.8%
inactive: [1]; [7] 7% | [2]; [7] 3% | [3]; [7] 6% | [4]; [7] 7% | [5]; [7] 7% | [6]; [7] 8%

CCCCCCCCCCCCCCCCCCOC(=O)C(N)Cc1ccccc1 (stereo not given)
inactive: [1]; [7] -1% | [1]; [8] -9% | [1]; at 50.0 µM -7.3% | [2]; [7] -2% | [2]; [8] -5% | [2]; at 50.0 µM 10.1% | [3]; [7] 0% | [3]; [8] -6% | [3]; at 50.0 µM 11.1% | [4]; [7] -6% | [4]; [8] -4% | [4]; at 50.0 µM -7.75% | [5]; [7] -2% | [5]; [8] -3% | [5]; at 50.0 µM -5.85% | [6]; [7] -3% | [6]; [8] -8% | [6]; at 50.0 µM 5.5%

C=C(Br)CN(CC)CC
inactive: [1]; [7] -151% | [1]; [8] -185% | [1]; at 50.0 µM -16.6% | [2]; [7] -48% | [2]; [8] -54% | [2]; at 50.0 µM -15.7% | [3]; [7] -64% | [3]; [8] -67% | [3]; at 50.0 µM -5.55% | [4]; [7] -51% | [4]; [8] -63% | [4]; at 50.0 µM 11.7% | [5]; [7] -69% | [5]; [8] -72% | [5]; at 50.0 µM -0.5% | [6]; [7] -130% | [6]; [8] -170% | [6]; at 50.0 µM -3.5%

COC(=O)C1=C(C(=O)OC)C2C(C)=CC(C)=CN2C(C(=O)OC)=C1C(=O)OC (stereo not given)
active: [4]; at 50.0 µM 74.3%
inactive: [1]; [7] -1% | [1]; [8] -7% | [1]; at 50.0 µM 11.2% | [2]; [7] 0% | [2]; [8] 2% | [2]; at 50.0 µM 5.8% | [3]; [7] -10% | [3]; [8] 4% | [3]; at 50.0 µM 2.3% | [4]; [7] -2% | [4]; [8] -5% | [5]; [7] 2% | [5]; [8] -3% | [5]; at 50.0 µM -6.7% | [6]; [7] -4% | [6]; [8] -4% | [6]; at 50.0 µM 25.4%

CCOc1cc2c(cc1O)CC[C@@H]1[C@@H]2CC[C@]2(C)[C@@H](O)CC[C@@H]12
inactive: [1]; [7] 33% | [1]; [8] 39% | [1]; at 50.0 µM 41% | [2]; [7] 13% | [2]; [8] 33% | [2]; at 50.0 µM -10.4% | [3]; [7] 13% | [3]; [8] 34% | [3]; at 50.0 µM 46.8% | [4]; [7] 12% | [4]; [8] 30% | [4]; at 50.0 µM 33.4% | [5]; [7] 25% | [5]; [8] 39% | [5]; at 50.0 µM 44.2% | [6]; [7] 27% | [6]; [8] 42% | [6]; at 50.0 µM 40.8%
